# Assay results: PubChem BioAssay (NCI)
# Compounds without any hit were thinned out: in the full panel of roughly 83,000, 20% have a hit.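 Values shown are percent growth following 48 h exposure of cells in 96-well plates to a single concentration of compound; below 10 was considered active.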 Unmarked numbers belong to inactive results. Active and inactive are the calls of the source.
# Tested on: MDA-MB-468 breast
# Test: NCI-60 one-dose screen, 48 h (100 = growth as untreated, 0 = no growth, -100 = all killed)
# Details: 10 µM unless noted
row,SMILES,growth
1,C[C@@H]1C[C@H](N)C[C@H](c2ccncc2NC(=O)c2ccc(F)c(-c3c(F)cccc3F)n2)C1,22.3%
2,O=C(/C=C/c1cccnc1)NCCCCC1CCCN(C(=O)c2ccccc2)C1 (centres undefined),87.9%
3,Cc1cc(N/N=C/c2nc(-c3ccc(Cl)cc3)oc2C)c2cc(Br)ccc2n1,-36.6% (active)
4,O=P(O)(c1ccccc1)c1ccccc1I,89.5%
5,CCCCCN1C=C/C(=C\C(=O)N(C)c2ccc(Br)cc2)c2ccccc21,73.8%
6,COc1cccc(/C=C2\SC(=Nc3ccc(NC(C)=O)cc3)NC2=O)c1OC,109%
7,CN1CCN(CC#CCn2c3c(c4ccccc42)C[C@]2(C)[C@H]4CC=C5[C@@H]6CC(C)(C)CC[C@]6(C(=O)N6CCOCC6)CC[C@@]5(C)[C@]4(C)CC[C@H]2C3(C)C)CC1,79.4%
8,COc1ccc(Nc2nc3ccc(NC(=O)NC4CCCCC4)cc3[nH]c2=O)cc1,96%
9,CC(=O)NNC(=O)c1sc(NC(C)=O)nc1C,104%
10,CCCCCCCCN(CCCCCCCC)C(=N)c1ccnc2ccccc12,-75.5% (active)
11,COC1=CC(c2ccc[nH]2)=N/C1=C\c1[nH]c(C)c(C(=O)CCCCCCCCC(=O)O[C@H]2CC[C@H]3C4CCc5cc(O)ccc5C4CC[C@]23C)c1C (some centres undefined),37.5%
12,Nc1nccc(=S)[nH]1,109%
13,COc1ccc(-c2cc(-c3ccc(Cl)cc3)nc(SCCCC(=O)NO)n2)cc1OC,-55.5% (active)
14,CN(C)CCCOc1ccc(NC2=C(Cl)C(=O)C(Nc3ccc(OCCCN(C)C)cc3)=C(Cl)C2=O)cc1,-57.2% (active)
15,O=C(Nc1ccc(Cl)cc1)c1cc(-c2ccc(Cl)cc2)c2sc(=O)[nH]c2n1,-3.42% (active)
16,CCN(CC)CC#CCOC(=O)[C@]1(C)CCC[C@]2(C)c3ccc(C(C)C)cc3CC[C@@H]12,65.3%
17,Clc1cc(Cl)cc(N2N=C(c3cccc(Nc4ccncc4)c3)CC2c2ccccc2)c1 (centres undefined),37.9%
18,O=C1c2cccc3cccc(c23)C(=O)N1CC#Cc1ccc2c3c(cccc13)C(=O)N(CCN1CCNCC1)C2=O,111%
19,Cc1nc(C)c(C)nc1C,106%
20,C=CCn1ccc(=O)nc1SC,115%

row,SMILES,growth
1,COc1ccc(NC2=C(Br)C(=O)C(C)=C(C)C2=O)cc1,-59% (active)
2,O=C(Nc1ncc(Cc2ccc(Cl)cc2)s1)C1=NCCCCN1,102%
3,O=C1Nc2c(ccc(Cl)c2Cl)/C1=C/c1ccc(F)cc1,51.9%
4,COc1ccc(-c2nsc3c2NC(=O)CC3c2ccc(Cl)cc2)cc1 (centres undefined),58.7%
5,[O-][n+]1c2ccccc2[n+]([O-])c2c3ccccc3[nH]c21,-36.6% (active)
6,COc1ccc(C2=NOC(CC(=O)N(CCO)CCO)C2)cc1OC1CCCC1 (centres undefined),90.2%
7,COc1ccc(-c2nc(SCCC(C)C)nc(Nc3ccc(F)c(Cl)c3)c2C#N)cc1,71.5%
8,COc1cc(-c2nc(SCCC(C)C)nc(Nc3ccccc3)c2C#N)cc(OC)c1OC,112%
9,COc1ccc(CCN2CCC(Nc3nc4ccccc4n3Cc3ccc(F)cc3)CC2)cc1,-84.1% (active)
10,CC(C)(C)c1cc(O)c(O)c(C(C)(C)C)c1,40.4%
11,O=C(c1ccccc1)c1ccc(-c2ccc(O)cc2)cc1,-16.5% (active)
12,C=C(C)[C@@H]1CC[C@]2(C(=O)N3CCCNCC3)CC[C@]3(C)[C@H](CC[C@@H]4[C@@]5(C)CCC(=O)C(C)(C)[C@@H]5CC[C@]43C)[C@@H]12,90.8%
13,CCn1cc(C2NC(=O)c3ccccc3N2)c2cccc(C)c21 (centres undefined),17.9%
14,CN(C)c1ccc(Nc2cc(-c3cccc(OC(F)(F)F)c3)nc3ccc(N4CCCC4)cc23)cc1,-48.1% (active)
15,Cc1cc(C)n(C(=O)CSc2nc3sc4c(c3c(=O)n2-c2ccccc2)CCCCC4)n1,111%
16,COc1cc(/C=C/C(=O)c2ccc(NC(=O)CSc3nnc(-c4ccc(Cl)cc4)n3-c3ccccc3)cc2)cc(OC)c1OC,72.9%
17,CC(C)(O)C(=O)O,108%
18,C=C1C(=O)O[C@H]2[C@H]1CC/C(COC(=O)Nc1nc3ccccc3[nH]1)=C\CC[C@@]1(C)O[C@@H]21,36.9%
19,O=C1c2cc3c(cc2-c2c1c1cc(F)c(F)cc1c(=O)n2CCCn1ccnc1)OCO3,-53.6% (active)
